Results as given in PubChem BioAssay (EPA / NIEHS).
Records with an inconclusive call do not appear. Calls of active or inactive are those of the source. Rule for the calls, unless noted: active = hit-call score of the fitted dose curve at least 0.9, where 1 is the maximum; inactive = score below 0.9.

Tests used:
[1] = IUF_NPC1_viability_72hr: Viability Assessment at 72 hours in the Leibniz Research Institute for Environmental Medicine (IUF) Neural Progenitor Cell Proliferation Assay (NPC1) (AID 2284209)
In short: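 Human fetal-cortex neural progenitor spheres (0.25–0.35 mm, one per well) grown in EGF/FGF proliferation medium at 37C, pH 7.2-7.6, exposed 72 h without renewal; viability read as alamar blue resazurin-to-resorufin fluorescence relative to DMSO.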

[2] = CCTE_Mundy_HCI_Cortical_Synap_Neur_Matur_NeuriteSpotCountPerNeuriteLength: CCTE's Synaptogenesis and Neurite Maturation Assay in rat cortical cells for Neurite Spot Count per Neurite Length, Mundy Lab (AID 2284210)
In short: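 Rat primary cortical cultures, AraC added at DIV 5 to suppress glia; chemical exposure from DIV 7 to DIV 12. Fixed cells stained for MAP2 and synaptophysin plus Hoechst; synaptophysin puncta per neurite length quantified by high-content imaging, relative to DMSO.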

[3] = CCTE_Mundy_HCI_Cortical_Synap_Neur_Matur_BPCount: CCTE's Synaptogenesis and Neurite Maturation Assay in rat cortical cells for Branch Point Count, Mundy Lab (AID 2284211)
In short: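 Branch point number is quantified by automated imaging of fluorescently labelled neurites and synapses in rat primary cortical neurons exposed from DIV 7 to DIV 12. Activity is analysed relative to DMSO negative control.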

[4] = CCTE_Mundy_HCI_Cortical_NOG_NeuriteCount: CCTE's Neurite Outgrowth Assay in rat cortical cells for Neurite Count, Mundy Lab (AID 2284212);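 note: cells fixed about two days after chemical exposure began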
In short: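 Neurite number per cell from high-content imaging of betaIII-tubulin immunostaining, with Hoechst nuclear counterstain.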

[5] = CCTE_Mundy_HCI_Cortical_NOG_NeuriteLength: CCTE's Neurite Outgrowth Assay in rat cortical cells for Neurite Length, Mundy Lab (AID 2284213)
In short: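 Neurite length was read by high-content imaging of βIII-tubulin-labelled neurites in rat primary cortical cultures. Activity was fitted relative to DMSO.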

[6] = CCTE_Mundy_HCI_Cortical_Synap_Neur_Matur_NeuriteLength: CCTE's Synaptogenesis and Neurite Maturation Assay in rat cortical cells for Neurite Length, Mundy Lab (AID 2284214)
In short: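 Rat primary cortical cells were plated, treated with AraC at DIV 5 to arrest glial growth, then chemical-dosed with media change at DIV 7 through DIV 12. Fixed cells stained for MAP2, synaptophysin and Hoechst; neurite length quantified by high-content imaging.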

[7] = CCTE_Mundy_HCI_Cortical_Synap_Neur_Matur_NeuriteSpotCountPerNeuron: CCTE's Synaptogenesis and Neurite Maturation Assay in rat cortical cells for Neurite Spot Count per Neuron Count, Mundy Lab (AID 2284215)
In short: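 Read-out: neurite-associated synaptophysin puncta per neuron, imaged by high-content analysis after MAP2, synaptophysin and Hoechst staining. Rat primary cortical cultures, dosed DIV 7 through DIV 12; DMSO served as baseline.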

[8] = CCTE_Mundy_HCI_Cortical_Synap_Neur_Matur_SynapseCount: CCTE's Synaptogenesis and Neurite Maturation Assay in rat cortical cells for Synapse Count, Mundy Lab (AID 2284218)
In short: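 Rat primary cortical cells in 96-well plates received AraC at DIV 5 and were dosed with chemicals at DIV 7 with media change, through DIV 12 (288.33 h). Synapses per neuron counted by high-content imaging of MAP2/synaptophysin/Hoechst staining, versus DMSO baseline.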

[9] = CCTE_Mundy_HCI_Cortical_Synap_Neur_Matur_NeuriteCount: CCTE's Synaptogenesis and Neurite Maturation Assay in rat cortical cells for Neurite Count, Mundy Lab (AID 2284222)
In short: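 Rat primary cortical cells; AraC added at DIV 5, chemicals dosed with media change at DIV 7 through DIV 12. MAP2/synaptophysin/Hoechst immunostaining, high-content imaging of neurite number; fitted relative to DMSO.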

[10] = CCTE_Mundy_HCI_Cortical_Synap_Neur_Matur_CellBodySpotCount: CCTE's Synaptogenesis and Neurite Maturation Assay in rat cortical cells for Cell Body Spot Count, Mundy Lab (AID 2284223)
In short: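 Read-out: cell body-associated synaptophysin puncta per neuron, imaged after MAP2, synaptophysin and Hoechst staining. Rat cortical cells, AraC DIV 5, chemical dosing DIV 7, fixation DIV 12. Activity fitted in positive direction relative to DMSO baseline.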

[11] = UKN2_HCS_IMR90_cell_viability: Viability Assessment in the University of Konstanz (UKN) Leist Lab Neural Crest Cell Migration Assay in human induced IMR90 Pluripotent Stem Cells (UKN2) (AID 2284233);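 note: viability of neural crest cells differentiated from IMR90 iPSC measured by calcein-AM fluorescence imaging; cells exposed to compound for 24 h after a 24 h migration phase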
In short: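 Neural crest cells derived from IMR90 iPSC migrate into a stopper-free zone for 24 h in EGF/FGF medium, then are exposed to compound for 24 h. Viability assessed by calcein-AM and Hoechst staining with high-content imaging, fitted bidirectionally versus DMSO.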

[12] = CCTE_Mundy_HCI_Cortical_NOG_BPCount: CCTE's Neurite Outgrowth Assay in rat cortical cells for Branch Point Count, Mundy Lab (AID 2284237)
In short: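 Measured 50.33 h after dosing, this morphology endpoint uses rat primary cortical cultures labelled for betaIII-tubulin. Branch points are quantified by high-content imaging, with DMSO as negative control and baseline.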

[13] = CCTE_Mundy_HCI_hNP1_Casp3_7: CCTE's Caspase-Glo 3/7 Assay in human neuroprogenitor cells for Apoptosis, Mundy Lab (AID 2284240)
In short: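 Luminescent caspase-3/7 readout, 26.5 h post-dose, in human neural progenitor cells from WA09 embryonic stem cells. Cells grew 40–44 h at 37 °C, 5% CO2 before chemical addition. Activity analysed as signal increase over DMSO baseline.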

[14] = IUF_NPC2c_oligodendrocyte_migration_120hr: Leibniz Research Institute for Environmental Medicine (IUF) 120-hour Neural Progenitor Cell Migration Assay for Oligodendrocyte Migration (NPC2c) (AID 2284297);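 note: O4-positive oligodendrocyte migration distance divided by radial glia migration distance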
In short: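 hNPC spheres (GW 16-19 cortex), PDL/laminin, DMEM/F12 3:1 + 1% N2, 37C. Dosing day 0–5, half feed day 3, DMSO ≤0.1%. Fixed 120 h; O4 ICC + Hoechst, HCI. Readout: mean oligodendrocyte distance from sphere edge / radial glia distance.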

[15] = IUF_NPC2a_radial_glia_migration_120hr: Leibniz Research Institute for Environmental Medicine (IUF) 120-hour Neural Progenitor Cell Migration Assay for Radial Glia Migration (NPC2a) (AID 2284298)
In short: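 Hoechst-stained nuclei imaged at 120 h; algorithm maps sphere core by densest nuclei, sets migration edge at density threshold, gives radial glia migration distance (um) per well vs DMSO. hNPC spheres (0.3 mm), PDL/laminin, DMEM/F12 3:1 + 1% N2.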

[16] = IUF_NPC2a_radial_glia_migration_72hr: Leibniz Research Institute for Environmental Medicine (IUF) 72-hour Neural Progenitor Cell Migration Assay for Radial Glia Migration (NPC2a) (AID 2284299)
In short: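 Human fetal cortex (GW 16-19) neural progenitor spheres, 0.3 mm, plated on poly-D-lysine/laminin in N2 differentiation medium with compound from day 0. Radial glia migration distance (um, sphere core edge to migration edge) measured manually in four directions on 72 h brightfield images; well mean used.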

[17] = IUF_NPC2b_neuronal_migration_120hr: Leibniz Research Institute for Environmental Medicine (IUF) 120-hour Neural Progenitor Cell Migration Assay for Neuron Migration (NPC2b) (AID 2284300)
In short: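 hNPC spheres, PDL/laminin, DMEM:F12 3:1 + 1% N2, 37C/5% CO2; 7 concentrations + solvent control (DMSO ≤0.1%), 5 d exposure, half-feed day 3. Fix 120 h, TUBB3 ICC, HCI: mean neuron migration distance ÷ glia distance.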

[18] = IUF_NPC3_neuronal_differentiation_120hr: Leibniz Research Institute for Environmental Medicine (IUF) 120-hour Neuronal Differentiation Assay (NPC3) (AID 2284301)
In short: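 Human fetal (GW 16-19) neural progenitor spheres (0.3 mm) plated on poly-D-lysine/laminin in N2 differentiation medium, exposed 120 h at 37C with half-medium renewal day 3; 7 concentrations. TUBB3+ cells as % of Hoechst nuclei, CNN-identified; DMSO baseline.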

[19] = IUF_NPC4_neurite_length_120hr: Leibniz Research Institute for Environmental Medicine (IUF) 120-hour Neuronal Morphology Assay for Neurite Length (NPC4) (AID 2284302)
In short: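 Human fetal neural progenitor spheres (0.3 mm) plated on poly-D-lysine/laminin in N2 differentiation medium, exposed from day 0 for 120 h with half-medium refresh at day 3, 37C. Mean neurite length (um) of TUBB3-positive neurons from skeletonized immunostaining images; DMSO ≤0.1%.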

[20] = IUF_NPC5_oligodendrocyte_differentiation_120hr: Leibniz Research Institute for Environmental Medicine (IUF) 120-hour Oligodendrocyte Differentiation Assay (NPC5) (AID 2284304; active = hit-call score of the fitted dose curve at least 0.9, where 1 is the maximum;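 note: primary human fetal neural progenitor spheres plated to migrate and differentiate; share of O4-positive cells among Hoechst nuclei found by CNN image analysis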)
In short: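 hNPC spheres, fetal cortex GW 16-19; PDL/laminin, DMEM:F12 3:1 + 1% N2, 37C/5% CO2; 7 concentrations + solvent control, 5 d exposure, half-change day 3. Readout: %O4+ of Hoechst+ nuclei in migration area, CNN classification; DMSO baseline.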

[21] = IUF_NPC4_neurite_area_120hr: Leibniz Research Institute for Environmental Medicine (IUF) 120-hour Neuronal Morphology Assay for Neurite Area (NPC4) (AID 2284305; active = hit-call score of the fitted dose curve at least 0.9, where 1 is the maximum)
In short: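 Human fetal neural progenitor spheres (0.3 mm) plated on poly-D-lysine/laminin in N2 differentiation medium, exposed 120 h (7 concentrations, DMSO ≤0.1%, half-medium refresh day 3). Fixed, TUBB3 immunostained; mean neurite area per neuron by Omnisphero skeletonization.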

[22] = IUF_NPC2-5_cytotoxicity_72hr: Cytotoxicity Assessment at 72 hours in the Leibniz Research Institute for Environmental Medicine (IUF) Neural Progenitor Cell Migration and Differentiation Assay for Cytotoxicity (NPC2-5) (AID 2284306; active = hit-call score of the fitted dose curve at least 0.9, where 1 is the maximum;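 note: LDH release into supernatant measured by resorufin fluorescence marking membrane damage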)
In short: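 Human fetal primary neural progenitor spheres (0.3 mm) plated on poly-D-lysine/laminin in N2 differentiation medium, exposed from day 0 at 37C. LDH-dependent resazurin-to-resorufin fluorescence in supernatant at 72 h; 7 concentrations, DMSO at most 0.1%.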

[23] = IUF_NPC2-5_cytotoxicity_120hr: Cytotoxicity Assessment at 120 hours in the Leibniz Research Institute for Environmental Medicine (IUF) Neural Progenitor Cell Migration and Differentiation Assay (NPC2-5) (AID 2284307; active = hit-call score of the fitted dose curve at least 0.9, where 1 is the maximum)
In short: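 hNPC spheres on PDL/laminin, N2 medium, 37C; 7 concs + solvent control, DMSO ≤0.1%; 5-day exposure, half medium changed day 3. LDH in supernatant at 120 h, resazurin→resorufin fluorescence, gain-of-signal.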

[24] = IUF_NPC2-5_cell_number_120hr: Cell Number Assessment at 120 hours in the Leibniz Research Institute for Environmental Medicine (IUF) Neural Progenitor Cell Migration and Differentiation Assay (NPC2-5) (AID 2284308);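 note: count of Hoechst-stained nuclei in migration zone around plated human neural progenitor spheres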
In short: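 Hoechst-stained nuclei within the migration area were counted by automated high content imaging after 120 h. Single hNPC spheres differentiated on poly-D-lysine/laminin in DMEM/F12 (3:1) with 1% N2, compound present throughout, DMSO ≤0.1%.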

[25] = IUF_NPC2-5_viability_120hr: Viability Assessment at 120 hours in the Leibniz Research Institute for Environmental Medicine (IUF) Neural Progenitor Cell Migration and Differentiation Assay (NPC2-5) (AID 2284312)
In short: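 Human fetal neural progenitor spheres (0.3 mm) plated on poly-D-lysine/laminin in N2 differentiation medium, exposed 120 h with half-medium refresh at day 3. Viability by alamar blue resazurin fluorescence; 7 concentrations, DMSO max 0.1%.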

[26] = CCTE_Mundy_HCI_iCellGluta_NOG_NeuriteLength: CCTE's Neurite Outgrowth Assay in iCellGluta cells for Neurite Length, Mundy Lab (AID 2284318; active = hit-call score of the fitted dose curve at least 0.9, where 1 is the maximum)
In short: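 Automated high-content imaging of betaIII-tubulin (Alexa Fluor-488) and Hoechst-stained cells gave neurite length, normalized to the DMSO baseline.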

[27] = IUF_NPC1_cytotoxicity_72hr: Cytotoxicity Assessment at 72 hours in the Leibniz Research Institute for Environmental Medicine (IUF) Neural Progenitor Cell Proliferation Assay (NPC1) (AID 2284332; active = hit-call score of the fitted dose curve at least 0.9, where 1 is the maximum;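 note: rising LDH signal means more cytotoxicity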)
In short: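 Single human fetal cortex neural progenitor spheres (GW 16-19, 0.25-0.35 mm) in EGF/FGF proliferation medium were exposed to compound for 72 h at 37C without renewal. Medium LDH release was read as resorufin fluorescence and fitted as gain-of-signal.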

[28] = CCTE_Mundy_HCI_iCellGluta_NOG_NeuronCount: CCTE's Neurite Outgrowth Assay in iCellGluta cells for Neuron Count, Mundy Lab (AID 2284340; active = hit-call score of the fitted dose curve at least 0.9, where 1 is the maximum;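 note: cells fixed about 48 h after compound addition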)
In short: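 Neuron count read by automated high-content imaging of Hoechst 33342 and betaIII-tubulin/Alexa Fluor-488 labelling in human iPSC glutamatergic neurons. Activity fitted relative to DMSO.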

[29] = CCTE_Mundy_HCI_iCellGluta_NOG_NeuriteCount: CCTE's Neurite Outgrowth Assay in iCellGluta cells for Neurite Count, Mundy Lab (AID 2284342; active = hit-call score of the fitted dose curve at least 0.9, where 1 is the maximum;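 note: chemical exposure about 48 hours starting 2 hours after plating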)

Measured: AC50

[Cl-].[Cl-].[NH2-].[NH2-].[Pt+4]
active: [3] 0.029 µM | [18] 9.95 µM | [19] 33.2 µM | [22] 34.7 µM | [24] 28.4 µM | [26] 26 µM | [28] 85.7 µM | [29] 70 µM
inactive: all other assays above
